Laboratory results from PubChem BioAssay AID1159580 (chemical genetic matrix, 2015).
The whole screen tested about 5,500 compounds, of which about 2,000 (36%) were called active. About 18% were inconclusive and are not listed. Rule as the data show it: active = normalized growth mostly below about 0.91 (no sharp cut-off); inconclusive = no clear call, values can overlap the other calls; inactive = mostly above about 0.92. The list shows a part of the results.

Experiment: chemical genetic growth profiling, strain panel (AID 1159580);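 also: tested at 20 µM; growth read once vehicle control cultures reached saturation at 30 °C; 1 = growth at the plate median or of vehicle wells; lower values mean less growth of the strain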
Conditions: S. cerevisiae deletion strains, growth OD

Measured: normalized growth

Cc1cc(=O)c2c(O)cc(O)c(C)c2o1
inactive: locus YAL021C, strain ccr4, hits give low values 0.976 | locus YAL026C, strain drs2, hits give low values 0.926 | locus YAL030W, strain snc1, hits give low values 0.954 | locus YBL061C, strain skt5, hits give low values 0.951 | locus YBR009C, strain hhf1, hits give low values 0.953 | locus YBR021W, strain FUR4, hits give low values 0.995 | locus YBR023C, strain chs3, hits give low values 0.936 | locus YBR171W, strain sec66, hits give low values 0.921 | locus YBR229C, strain ROT2, hits give low values 0.987 | locus YBR231C, strain swc5, hits give low values 0.924 | locus YBR279W, strain paf1, hits give low values 0.946 | locus YCL011C, strain gbp2, hits give low values 0.951 | locus YCL016C, strain dcc1, hits give low values 0.937 | locus YCL029C, strain bik1, hits give low values 0.994 | locus YCL061C, strain MRC1, hits give low values 0.938 | locus YCL069W, strain vba3, hits give low values 0.982 | locus YCR088W, strain abp1, hits give low values 0.965 | locus YDL005C, strain med2, hits give low values 0.963 | locus YDL035C, strain GPR1, hits give low values 1.02 | locus YDL040C, strain nat1, hits give low values 0.979 | locus YDL074C, strain BRE1, hits give low values 1.02 | locus YDL101C, strain DUN1, hits give low values 0.975 | locus YDL134C, strain PPH21, hits give low values 0.996 | locus YDL185W, strain tfp1, hits give low values 0.962 | locus YDL192W, strain arf1, hits give low values 0.988 | locus YDR001C, strain nth1, hits give low values 0.959 | locus YDR069C, strain doa4, hits give low values 0.962 | locus YDR101C, strain arx1, hits give low values 1.01 | locus YDR159W, strain sac3, hits give low values 0.907 | locus YDR162C, strain NBP2, hits give low values 1.03 | locus YDR297W, strain sur2, hits give low values 0.966 | locus YDR318W, strain mcm21, hits give low values 0.988 | locus YDR334W, strain swr1, hits give low values 0.951 | locus YDR388W, hits give low values 0.98 | locus YDR392W, strain spt3, hits give low values 0.753 | locus YDR502C, strain sam2, hits give low values 0.977 | locus YEL003W, strain gim4, hits give low values 0.95 | locus YEL037C, strain rad23, hits give low values 0.961 | locus YEL061C, strain CIN8 (second series), hits give low values 0.943 | locus YEL061C, strain CIN8, hits give low values 0.993 | locus YER015W, strain faa2, hits give low values 0.95 | locus YER016W, strain bim1, hits give low values 0.937 | locus YER110C, hits give low values 0.968 | locus YER111C, strain swi4, hits give low values 0.934 | locus YER155C, strain BEM2, hits give low values 0.987 | locus YER167W, strain BCK2, hits give low values 1 | locus YFR010W, strain ubp6, hits give low values 0.942 | locus YGL078C, strain dbp3, hits give low values 0.965 | locus YGL086W, strain mad1, hits give low values 1 | locus YGL167C, strain pmr1, hits give low values 0.936 | locus YGL173C, strain kem1, hits give low values 0.946 | locus YGL227W, strain vid30, hits give low values 0.957 | locus YGL240W, strain doc1, hits give low values 0.931 | locus YGL248W, strain PDE1, hits give low values 0.995 | locus YGL253W, strain hxk2, hits give low values 0.962 | locus YGR078C, strain PAC10, hits give low values 0.985 | locus YGR135W, strain pre9, hits give low values 0.965 | locus YGR229C, strain SMI1, hits give low values 1.01 | locus YGR252W, strain gcn5, hits give low values 1.03 | locus YHR013C, strain ard1, hits give low values 1.05 | locus YHR027C, strain rpn1, hits give low values 0.964 | locus YHR030C, strain SLT2, hits give low values 0.996 | locus YHR079C, strain IRE1 (second series), hits give low values 0.988 | locus YHR094C, strain hxt1, hits give low values 0.983 | locus YHR129C, strain ARP1, hits give low values 0.985 | locus YHR200W, strain rpn10, hits give low values 0.96 | locus YIL066C, strain RNR3, hits give low values 0.991 | locus YIL073C, strain SPO22, hits give low values 0.967 | locus YIL125W, strain kgd1, hits give low values 1 | locus YIR030C, strain dcg1, hits give low values 0.973 | locus YJL092W, strain hpr5, hits give low values 0.964 | locus YJL095W, strain BCK1 (second series), hits give low values 0.962 | locus YJL095W, strain BCK1, hits give low values 0.962 | locus YJL115W, strain asf1, hits give low values 0.971 | locus YJL129C, strain trk1, hits give low values 0.901 | locus YJL134W, strain LCB3, hits give low values 0.989 | locus YJL154C, strain vps35, hits give low values 0.977 | locus YJL164C, strain tpk1, hits give low values 0.946 | locus YJL166W, strain qcr8, hits give low values 0.956 | locus YJL168C, strain set2, hits give low values 0.976 | locus YJL187C, strain SWE1 (second series), hits give low values 0.97 | locus YJL187C, strain SWE1, hits give low values 0.935 | locus YJR043C, strain POL32, hits give low values 1.05 | locus YKL009W, strain mrt4, hits give low values 0.954 | locus YKL068W, hits give low values 0.985 | locus YKL085W, strain MDH1 (second series), hits give low values 0.984 | locus YKL085W, strain MDH1, hits give low values 0.984 | locus YKL160W, strain elf1, hits give low values 0.908 | locus YKL190W, strain CNB1, hits give low values 0.993 | locus YKR001C, strain vps1, hits give low values 0.949 | locus YKR026C, strain gcn3, hits give low values 0.96 | locus YKR091W, strain srl3, hits give low values 0.96 | locus YLL001W, strain dnm1, hits give low values 0.944 | locus YLL026W, hits give low values 0.962 | locus YLL041C, strain sdh2, hits give low values 0.971 | locus YLR027C, strain aat2, hits give low values 0.962 | locus YLR039C, strain RIC1, hits give low values 0.919 | locus YLR058C, strain SHM2, hits give low values 0.982 | locus YLR102C, strain apc9, hits give low values 0.982 | locus YLR221C, strain rsa3, hits give low values 0.977 | locus YLR258W, strain gsy2, hits give low values 0.965 | locus YLR268W, strain sec22, hits give low values 1 | locus YLR330W, strain CHS5, hits give low values 0.993 | locus YLR342W, strain FKS1, hits give low values 0.962 | locus YLR357W, strain rsc2, hits give low values 1 | locus YLR370C, strain arc18, hits give low values 0.971 | locus YLR371W, strain rom2, hits give low values 0.983 | locus YLR384C, strain iki3, hits give low values 0.942 | locus YLR418C, strain cdc73, hits give low values 0.925 | locus YML016C, strain PPZ1, hits give low values 0.982 | locus YML032C, strain rad52, hits give low values 0.987 | locus YML120C, strain ndi1, hits give low values 0.949 | locus YML124C, strain tub3, hits give low values 0.98 | locus YMR058W, strain fet3, hits give low values 0.928 | locus YMR078C, strain ctf18, hits give low values 0.989 | locus YMR125W, strain sto1, hits give low values 0.951 | locus YMR129W, hits give low values 0.958 | locus YMR205C, strain PFK2, hits give low values 0.896 | locus YMR223W, strain ubp8, hits give low values 0.97 | locus YMR231W, strain pep5, hits give low values 0.933 | locus YMR263W, strain SAP30, hits give low values 0.965 | locus YMR307W, strain GAS1, hits give low values 1.05 | locus YNL067W, strain RPL9B, hits give low values 0.978 | locus YNL071W, strain lat1, hits give low values 0.938 | locus YNL209W, strain ssb2, hits give low values 0.96 | locus YNL233W, strain BNI4, hits give low values 0.941 | locus YNL248C, strain rpa49, hits give low values 0.929 | locus YNL250W, strain rad50, hits give low values 0.976 | locus YNL271C, strain bni1, hits give low values 0.982 | locus YNL298W, strain CLA4, hits give low values 0.983 | locus YNL307C, strain MCK1, hits give low values 0.956 | locus YNL322C, strain KRE1 (second series), hits give low values 0.971 | locus YNL322C, strain KRE1, hits give low values 1.01 | locus YNR049C, strain mso1, hits give low values 0.969 | locus YNR052C, strain pop2, hits give low values 0.978 | locus YOL006C, strain TOP1, hits give low values 1.09 | locus YOL012C, strain htz1 0.94 | locus YOL147C, strain pex11, hits give low values 0.99 | locus YOR001W, strain rrp6, hits give low values 0.909 | locus YOR061W, strain CKA2, hits give low values 1.02 | locus YOR069W, strain VPS5, hits give low values 0.98 | locus YOR070C, strain gyp1, hits give low values 0.961 | locus YOR080W, strain dia2, hits give low values 0.972 | locus YOR083W, strain WHI5, hits give low values 0.919 | locus YOR106W, strain vam3, hits give low values 0.869 | locus YOR136W, strain idh2, hits give low values 0.981 | locus YOR144C, strain elg1, hits give low values 0.982 | locus YOR184W, strain ser1, hits give low values 1.04 | locus YOR265W, strain rbl2, hits give low values 0.964 | locus YOR290C, strain snf2, hits give low values 0.898 | locus YOR316C, strain cot1, hits give low values 0.969 | locus YPL078C, strain atp4, hits give low values 0.942 | locus YPL106C, strain sse1, hits give low values 0.942 | locus YPL240C, strain hsp82, hits give low values 0.959 | locus YPL241C, strain CIN2, hits give low values 0.998 | locus YPR119W, strain clb2, hits give low values 0.995 | locus YPR141C, strain kar3, hits give low values 0.987 | locus YPR163C, strain tif3, hits give low values 0.992 | locus YPR167C, strain met16, hits give low values 0.979 | strain wtn01, hits give low values 1.01
active: locus YDR137W, strain rgp1, hits give low values 0.504 | locus YDR195W, strain ref2 1.34 [resistant] | locus YDR335W, strain msn5, hits give low values 0.897 | locus YER155C, strain BEM2 (second series), hits give low values 0.808 | locus YHR142W, strain chs7, hits give low values 0.869 | locus YLR262C, strain YPT6 (second series), hits give low values 0.507 | locus YLR320W, strain mms22, hits give low values 0.853 | locus YOR270C, strain vph1, hits give low values 0.729 | locus YPL051W, strain arl3, hits give low values 0.859
